# PLK1 PBD inh: inhibitors of human PLK1 polo-box domain binding. P53350. Plk1 PBD binding of FITC phosphopeptide, fluorescence polarization. Potency, µM, without a hit: max response, negative = inhibition, hits mostly inhibitors. 360,000 compounds, 2.8% hits; also: series mostly up to about 57 µM; nearly all actives have a fitted effect of over 65% in size
# GCN5L2 inh: inhibitors of human GCN5L2 histone acetyltransferase. Q92830. GCN5L2 HAT assay, ThioGlo1 CoA-SH fluorescence. Potency, µM (series often up to 58.9 µM), for inactives: at the top dose activity change, negative = inhibition, most hits filed as inhibitors. 390,000 compounds, 0.21% hits. AID 504327
#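 qHTS, 1536-well. 20nM enzyme, pH 7.5 HEPES/EDTA/Tween-20 buffer; 15 min compound preinc., RT. Start: 75uM H3(1-25), 70uM AcCoA, 50uM ThioGlo1. Read Ex340/Em540 at t=0 (autofluorescence flag) and t=20 min.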
# 12-LOX inh: ALOX12 (human) lipoxygenase inhibition. P18054. purified 12hLO, xylenol orange hydroperoxide absorbance. Potency, µM (top dose mostly 108 µM), for the others: at the highest dose activity change, negative = inhibition, actives largely listed as inhibitors. 580,000 compounds, 1.1% hits. AID 1671190
# Target sequence (P18054 whole entry, looked up): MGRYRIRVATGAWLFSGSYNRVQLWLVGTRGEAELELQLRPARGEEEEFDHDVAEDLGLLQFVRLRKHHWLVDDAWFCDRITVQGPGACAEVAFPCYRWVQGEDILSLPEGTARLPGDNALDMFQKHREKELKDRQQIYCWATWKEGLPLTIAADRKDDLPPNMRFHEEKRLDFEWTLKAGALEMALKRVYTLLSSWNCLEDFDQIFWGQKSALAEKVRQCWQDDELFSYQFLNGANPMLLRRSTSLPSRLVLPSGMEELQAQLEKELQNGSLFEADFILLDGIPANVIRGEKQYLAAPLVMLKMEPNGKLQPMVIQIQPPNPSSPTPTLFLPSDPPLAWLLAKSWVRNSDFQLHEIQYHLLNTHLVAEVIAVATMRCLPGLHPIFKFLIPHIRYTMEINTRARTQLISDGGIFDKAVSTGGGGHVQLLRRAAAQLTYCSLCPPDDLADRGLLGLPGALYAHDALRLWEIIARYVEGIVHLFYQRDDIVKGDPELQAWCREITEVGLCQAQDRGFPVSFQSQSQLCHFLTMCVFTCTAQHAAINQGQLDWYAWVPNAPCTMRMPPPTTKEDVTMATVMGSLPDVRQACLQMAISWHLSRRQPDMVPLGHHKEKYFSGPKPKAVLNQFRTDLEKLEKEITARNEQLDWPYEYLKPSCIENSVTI
#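 Purified human 12hLO at 150 nM in 25 mM Hepes, 0.01% Triton X-100, pH 7.0, preincubated 15 min at room temperature with compound. Reaction started with 40 uM arachidonic acid, 30 min at room temperature. Hydroperoxide measured by Fe-xylenol orange, 573/405 nm absorbance ratio.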
# VDR inhibitor: blocks the human vitamin D receptor | VDR-SRC2-3 peptide fluorescence polarization, 2 h | 400,000 compounds, 0.93% hits | P11473 | Potency, µM, without a hit: max response, negative = inhibition, hits mostly inhibitors
#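 VDR–SRC2-3 interaction, FP format. Cmpds 23 nl via pintool, brief spin, 2 h ambient incubation.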
# Numbers without * were called inactive; ? = inconclusive; . = no result given; [ ] = remark or other dose. In the library only some 3% were active in any assay of this set; here they are far more common. Calls follow the shape of the dose curve; as a rule, active = well fitted curve in the direction sought with a large enough effect; inconclusive = small, poorly fitted or top-dose-only effect, or another doubt; inactive = no such curve, though single readings can be large; an effect the other way counts as inactive or inconclusive. % is scaled to controls: 0 for no effect and ±100 for the full control effect; potency is read from the fitted curve at half-maximal effect.
SMILES,PLK1 PBD inh,GCN5L2 inh,12-LOX inh,VDR inhibitor
Cc1cc(C)cc(NC(=O)CSc2nc3sc4c(c3c(=O)[nH]2)CCCC4)c1,.,2.8%,-26.8%,5.8%
O=C(Nc1nc(COc2ccccc2)cs1)C12CC3CC(CC(C3)C1)C2,-5.0%,-3.6%,28.2µM*,1.9%
COc1ccc(C(=O)Nc2ccc(-c3noc([C@@H]4CCCN4Cc4c[nH]c5ccccc45)n3)cn2)cc1,.,.,-4.7%,.
Cc1ccc(C(=O)N2CCC3(CC2)CC(=O)N(c2ccccc2)c2ccccc2O3)cc1,.,.,-0.8%,.
Cc1cccc(CN2CCC(CNC(=O)c3cccc4c3SCCC4=O)CC2)c1,.,.,1.1%,.
Cn1c(SCC(=O)c2cc(Cl)c(Cl)s2)nnc1-c1ccco1,21.2µM*,1.8%,0.0%,-21.8%
COc1cc(OC)cc(-c2nc3n(n2)C(c2ccncc2)C2=C(CC(C)(C)CC2=O)N3)c1 (stereo unspecified),.,.,29.7%,.
COc1cc(S(=O)(=O)Nc2ncccc2C)c(OC)cc1Cl,-10.7%,-3.0%,4.2%,24.3%
Cc1ccc(NC(=S)N(Cc2ccc(Br)cc2)Cc2ccc(C(=O)O)cc2)cc1C,?,-10.2%,39.8µM*,-9.7%
O=C1NN(c2ccc(Cl)c(Cl)c2)C(=O)/C1=C/c1cccc(OC(=O)c2cccs2)c1,.,35.5µM*,.,.
[O-][N+](=Cc1ccccc1)c1ccc(Cl)cc1,21.2µM*,.,3.1%,?
Cc1ccc(C)c(S(=O)(=O)c2nnn3c2nc(NCc2ccc(F)cc2)c2sccc23)c1,.,.,-6.9%,.
Cc1c(C(=O)N2CCCCC2)c(S(=O)(=O)Nc2cccc(Br)c2)c(C)n1C,-5.4%,-6.1%,12.8%,14.9%
CC1(CC(=O)Nc2ccccc2)NC(=S)N(c2ccccc2)N1 (stereo unspecified),26.7µM*,-6.9%,-19.4%,-6.9%
CCOC(=O)COc1ccc2c(=O)c(Oc3ccc(C(=O)OC)cc3)c(C)oc2c1,.,.,-4.2%,.
CC1=CN2C(=N)/C(=C/c3ccc([N+](=O)[O-])o3)C(=O)N=C2S1,?,24.4%,44.7µM*,?
CSc1ccc(-c2nc(CSCC(=O)NCc3cccs3)c(C)o2)cc1,.,.,-5.4%,.
COc1cc(C2NC(=O)C(C#N)=C(S)N2c2ccccc2)ccc1OC(C)C (stereo unspecified),-22.7%,-1.4%,14.1µM*,35.5µM*
CC(=O)N1c2ccc(S(=O)(=O)NCCC(=O)Nc3ccc(C)cc3Br)cc2CC1C (stereo unspecified),.,-10.9%,-6.6%,14.7%
Cc1ccc(CNS(=O)(=O)c2ccc3c(c2)N(Cc2noc(C)n2)C(=O)CO3)cc1,.,.,-1.2%,.
CCCCN(C)c1nc(-c2ccco2)c2c(c1C#N)CC(C)(C)OC2,29.9µM*,-27.4%,39.8µM*,20µM*
O=c1c2cc(C(F)(F)F)ccc2sn1-c1ccccc1,2.67µM*,.,-71.3%,.
CCn1nc(C)c(CNC(=O)Nc2ccc(OC)cc2OC)c1C,.,.,1.3%,.
CCNc1ccc(C(=O)O)cc1N,-2.5%,-2.4%,-17.5%,79.4µM*
CC(C)c1ccc(C2C3=C(COC3=O)Nc3c2c(=O)n(C)c(=O)n3C)cc1 (stereo unspecified),.,.,-0.7%,.
SMILES,PLK1 PBD inh,GCN5L2 inh,12-LOX inh,VDR inhibitor
COc1nc(C(=O)NC2(c3ccccc3)CCC2)cc2ccccc12,.,.,-12.5%,.
CCN(CC)C(=O)c1cccc(NC(=O)c2cccc3cccnc23)c1,.,.,-23.0%,.
CSC1=NC(=O)/C(=C\c2cccc3ccccc23)S1,-26.9%,-16.4%,-18.4%,79.4µM*
Nn1cnn(Cc2ccccc2)c1=S,23.8µM*,4.3%,-28.9%,-13.1%
O=C(NCCCN1CCOCC1)c1ccc2c(c1)N(Cc1ccccc1)CCS2,-6.0%,-7.0%,-6.7%,-5.1%
Cc1ccc(NC(=O)CCC(=O)NNS(=O)(=O)c2ccccc2)c(C)c1,6.7µM*,-10.3%,-0.1%,-11.0%
NS(=O)(=O)c1ccc(CCNC(=O)CNS(=O)(=O)c2cccc(Br)c2)cc1,5.32µM*,4.7%,-6.1%,-29.4%
CCOC(=O)NC(CNC(=O)c1cc(C)ccc1C)CC(C)C (stereo unspecified),.,.,-3.4%,.
CC(NC(=O)c1ccc(-c2ccc(F)cc2)o1)C12CC3CC(CC(C3)C1)C2 (stereo unspecified),.,.,-30.7%,.
Fc1ccc(-c2nc3ccc(Br)cn3c2Cc2ccccc2C(F)(F)F)cc1,-19.1%,.,17.8µM*,.
Cc1ccc(-n2ncc3c(=O)n(CC(N)=O)cnc32)cc1C,0.3%,3.98µM*,4.6%,-8.6%
COC(=O)/C(=C/c1c[nH]c2ccccc12)[N+](=O)[O-],2.38µM*,-0.4%,?,-7.5%
CN1CCN(C(=O)c2cc(Cl)cc(Cl)c2NC(=O)c2ccco2)CC1,26.7µM*,-0.7%,-4.6%,-28.3%
CCCN1C(=O)NC(c2ccc(Br)s2)C(C(=O)OC)=C1C (stereo unspecified),.,.,-18.2%,.
Cc1ccc(CNc2nc3ccccc3nc2NS(=O)(=O)c2cccc(Cl)c2)cc1,.,.,4.9%,.
O=C(NCCNc1ccc([N+](=O)[O-])cc1)c1cccc(Br)c1,-0.8%,-2.5%,-1.2%,-20.2%
O=Cc1ccc(Sc2nnc(-c3ccccc3)o2)c([N+](=O)[O-])c1,?,-11.8%,.,79.4µM*
COc1cccc(C(=O)C(=O)c2cccc(OC)c2OC)c1OC,-5.7%,.,-7.3%,-17.7%
c1ccc(CN2CCC3(CC2)Nc2ccccc2S3)cc1,-15.2%,0.8%,?,-22.1%
CCn1c(C)nc2cc(C(=O)N/N=C/c3ccc(O)c(O)c3O)ccc21,8.44µM*,?,-20.9%,-21.6%
CCNc1nc(NCC)n2c(SCC(=O)Nc3ccc(CC)cc3)nnc2n1,6.7µM*,-14.4%,.,50.1µM*
Cn1c(CNC(=O)C(Cc2ccccc2)NC(=O)c2cccc(F)c2)cc(=O)n(C)c1=O (stereo unspecified),26.7µM*,-18.3%,15.1%,-9.8%
COC(=O)/C=C1\S/C(=N/N=C/c2ccc(Cl)cc2)NC1=O,29.9µM*,-14.6%,-10.2%,-14.2%
Cc1ncc([N+](=O)[O-])n1CCOC(=O)c1cc(Cl)cc(Cl)c1N,-14.0%,-23.8%,31.6µM*,-10.0%
O=C(O)CC(NCc1ccccc1)c1ccccc1 (stereo unspecified),.,.,-29.8%,.
SMILES,PLK1 PBD inh,GCN5L2 inh,12-LOX inh,VDR inhibitor
O=C(CSc1nc2c(cnn2-c2ccc(F)cc2)c(=O)[nH]1)Nc1ccccc1C(F)(F)F,.,2.3%,-13.2%,-3.6%
Cc1oc2c(O)c(O)ccc2c(=O)c1-c1ccc(Cl)cc1,-13.7%,-6.2%,5.62µM*,-18.2%
CCOc1ccc2c(c1)cc(C(=O)NCc1ccco1)n2C,.,.,17.8µM*,.
Cc1ccc(C(=O)O)cc1NC(=O)c1ccco1,.,.,-23.0%,.
Cc1ccc(C(=O)O)c(OCC(=O)NCc2ccco2)c1,.,.,-1.1%,.
O=[N+]([O-])c1cc(S(=O)(=O)Nc2ccc(Cl)cc2)ccc1N/N=C/c1ccccc1F,.,.,36.0%,.
Cc1ccccc1-c1cc(N2CCNCC2)ncn1,.,?,?,44.7µM*

# Compound activity: PubChem, National Center for Advancing Translational Sciences (NCATS)
